According to PubChem BioAssay (Tox21):
“And” between values parts separate entries of the source, which are not always exact repeats. Identical values can stand only once. Results filed as inconclusive are left out. A call without a number means that no potency is given here. Some structures have more than one record in an assay (separate samples or runs), and their calls can disagree. The source made the active and inactive calls. Unless noted, calls follow the shape of the dose curve; as a rule, active = well fitted curve in the direction sought with a large enough effect in the repeat runs; inconclusive = weak or mixed curves; inactive = no such curve, though single readings can be large; an effect the other way counts as inactive or inconclusive.

Tests used:
[1] = molecular target: Thyrotropin receptor (Homo sapiens) (UniProt P16473); test: qHTS assay to identify small molecule antagonists of the thyroid stimulating hormone receptor (TSHR) signaling pathway (AID 1259385; calls by dose curve; also: nearly all actives have a fitted effect of over 20% in size)
Method in brief: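 TSHR-HEK293 cells were plated and held 18 h at 37C/5% CO2, then given compound plus Ro20-1724 and stimulated with TSH at 1.5 ng/mL final. After 30 min at room temperature, cAMP was detected with cAMP-d2/anti-cAMP-cryptate (1 h) by fluorescence.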

[2] = qHTS assay to identify small molecule agonists of the estrogen receptor alpha (ER-alpha) signaling pathway in the presence of an antagonist - cell viability counter screen (AID 1259386);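 also: series mostly up to about 92 µM; cells exposed to compounds for 22 h at 37 °C before the viability read; nearly all actives have a fitted effect of over 30% in size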
Method in brief: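 Steps: 5-day stripped-FBS culture; seed and incubate 24hr; add ICI-182,780 (10.0nM final); pin 15-point compound titration; incubate 22hr at 37C; add CellTiter-Fluor at 21hr; read fluorescence.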

[3] = molecular target: Progesterone receptor (Homo sapiens) (UniProt P06401); test: qHTS assay to identify small molecule agonists of the progesterone receptor (PR) signaling pathway (AID 1346784; calls by dose curve; also: nearly all actives have a fitted effect of over 30% in size)
Method in brief: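 The screen uses PR-UAS-bla HEK 293T cells in charcoal-stripped serum (2%). Compounds are applied for 16 hr at 37C after a 6 hr pre-incubation, and reporter activity is detected with a FRET beta-lactamase substrate after 2 hr at room temperature.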

[4] = molecular target: Progesterone receptor (Homo sapiens) (UniProt P06401); test: qHTS assay to identify small molecule antagonists of the progesterone receptor (PR) signaling pathway (AID 1346795; active = well fitted inhibition curve with a large enough effect in the signal ratio in the repeat runs, not every such curve was filed as active; the % refers to the signal ratio; also: potency is read from the fitted curve at half-maximal effect)
Method in brief: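 After 6 hr plating at 37C in 2% stripped-serum medium, PR-UAS-bla HEK293T cells got compounds, then 1 nM R5020. Sixteen hours later, LiveBLAzer substrate was applied for 2 hr at room temperature and fluorescence was recorded.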

[5] = qHTS assay to identify small molecule antagonists of the progesterone receptor (PR) signaling pathway - cell viability counter screen (AID 1346798); also: series mostly up to about 92 µM; nearly all actives have a fitted effect of over 50% in size
Method in brief: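 Viability was determined by ATP-based luminescence (CellTiter-Glo) in PR-UAS-bla HEK293T cells cultured in 2% charcoal-stripped serum and incubated 16 hr with compounds under R5020 stimulation.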

[6] = qHTS assay to identify small molecule agonists of the progesterone receptor (PR) signaling pathway - cell viability counter screen (AID 1346799; calls by dose curve; also: nearly all actives have a fitted effect of over 45% in size)
Method in brief: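 Viability was scored by ATP luminescence (CellTiter-Glo, 30 min, room temperature) in the same wells used for the reporter readout, after 16 hr compound exposure of PR-UAS-bla HEK293T cells.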

[7] = qHTS assay to identify small molecule antagonists of the TGF-beta/Smad signaling pathway - cell viability counter screen (AID 1346824); also: nearly all actives have a fitted effect of over 50% in size
Method in brief: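 SBE-bla HEK 293T cells were plated overnight at 37 C, then given compounds in DMSO plus TGF-beta1 (added as 0.25 ng/mL solution) for 5 hr. After the bla read, CellTiter-Glo was added to the same wells and luminescence read after 30 min at room temperature.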

[8] = qHTS assay to identify small molecule agonists of the TGF-beta/Smad signaling pathway - cell viability counter screen (AID 1346829); also: top concentration of the series differs between compounds; nearly all actives have a fitted effect of over 45% in size
Method in brief: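 Cytotoxicity counter screen: CellTiter-Glo luminescence (30 min, room temperature) measured in the SBE-bla HEK 293T reporter wells after 5 hr compound treatment at 37 C and the 2 hr substrate step.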

[9] = qHTS assay to identify small molecule agonists of the TGF-beta/Smad signaling pathway (AID 1346859; active = well fitted activation curve with a large enough effect in the signal ratio in the repeat runs, not every such curve was filed as active; the % refers to the signal ratio; also: series mostly up to about 77 µM)
Method in brief: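 Dual-wavelength fluorescence (460/530 nm emission) quantified beta-lactamase expression under the Smad binding element in HEK 293T cells following 5 hr compound treatment at 37 C.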

[10] = molecular target: Thyrotropin-releasing hormone receptor (Homo sapiens) (UniProt P34981); test: qHTS assay to identify small molecule antagonists of the thyrotropin-releasing hormone receptor (TRHR) signaling pathway (AID 1346877; active = well fitted inhibition curve with a large enough effect in the repeat runs, not every such curve was filed as active; also: series mostly up to about 51 µM)
Method in brief: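 Human TRHR in HEK293 cells; inhibition of the intracellular calcium rise triggered by 1 nM TRH was followed by fluorescence over 3 min. Compounds were run at 15 concentrations, three replicates each.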

[11] = molecular target: Thyrotropin-releasing hormone receptor (Homo sapiens) (UniProt P34981); test: qHTS assay to identify small molecule agonists of the thyrotropin-releasing hormone receptor (TRHR) signaling pathway (AID 1346891; calls by dose curve;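 also: HEK293 cells expressing TRHR with calcium dye readout; series mostly up to about 58 µM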)
Method in brief: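 Kinetic fluorescence (3 min, 1 s intervals) reported intracellular calcium after compound transfer onto TRHR-Hek293 cells pre-loaded with dye for 2 h at 37 °C.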

[12] = Human pregnane X receptor (PXR) small molecule agonists, qHTS cell viability counter screen (AID 1346977); also: nearly all actives have a fitted effect of over 50% in size
Method in brief: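 HepG2 cells stably carrying the PXR-Luc reporter are cultured with 5% charcoal-stripped FBS and treated with compounds for 24hr. CellTiter-Fluor is added at 23hr and fluorescence is read after 1hr.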

[13] = Caspase-3/7 induction in HepG2 cells by small molecules, qHTS assay (AID 1346978); also: nearly all actives have a fitted effect of over 15% in size
Method in brief: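 Wild-type HepG2 cells (2,000/well) were settled 5 h at 37 C, 5% CO2, then exposed to compounds in DMSO for 17 h. Caspase-3/7 activity was read by luminescence 30 min after adding Caspase-Glo 3/7 reagent at room temperature.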

[14] = Caspase-3/7 induction in CHO-K1 cells by small molecules, qHTS assay (AID 1346980); also: nearly all actives have a fitted effect of over 15% in size; also: potency is read from the fitted curve at half-maximal effect
Method in brief: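 Wild-type cells were seeded at 1,500 per well and settled 5 hr at 37 C, 5% CO2, then exposed to DMSO-dissolved compounds for 17 hr. Caspase-Glo 3/7 reagent was added, and luminescence was read after 30min at room temperature.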

[15] = molecular target: Nuclear receptor subfamily 1 group I member 2 (Homo sapiens) (UniProt O75469); test: Human pregnane X receptor (PXR) small molecule agonists, qHTS assay (AID 1346982); also: nearly all actives have a fitted effect of over 35% in size; also: potency is read from the fitted curve at half-maximal effect
Method in brief: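 After plating in 5% charcoal-stripped FBS and a 5 hr rest, PXR-Luc HepG2 cells received compounds in DMSO. Following 24 hr at 37 C, ONE-Glo was added and light output read.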

[16] = Caspase-3/7 induction in CHO-K1 cells by small molecules, qHTS cell viability counter screen (AID 1346979); also: nearly all actives have a fitted effect of over 35% in size
Method in brief: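 Seeding: 1,500 CHO-K1 cells/well. Rest: 5hr, 37C. Treatment: compounds in DMSO, 16hr. Read: CellTiter-Fluor, 1hr, fluorescence.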

[17] = Caspase-3/7 induction in HepG2 cells by small molecules, qHTS cell viability counter screen (AID 1346981); also: series mostly up to about 92 µM; nearly all actives have a fitted effect of over 30% in size
Method in brief: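 The parent HepG2 line is plated at 2,000 cells per well and rested 5 hr before compound pinning from DMSO stocks. Following a 16-hr treatment at 37 C, a fluorogenic live-cell substrate (CellTiter-Fluor) reports viability after 1 hr.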

[18] = molecular target: Nuclear receptor subfamily 1 group I member 2 (Rattus norvegicus) (UniProt Q9R1A7); test: Rat pregnane X receptor (rPXR) activation by small molecules, qHTS assay (AID 1346983); conditions: rPXR luciferase reporter cells, One-Glo luminescence, 24 h; stronger effect = higher value; also: nearly all actives have a fitted effect of over 20% in size
Method in brief: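 Cell-based rPXR luciferase reporter assay, 2,000 cells per well, rested 5hr at 37 C before compound addition in DMSO, then 24 hr at 37 C. One-Glo reagent was added and luminescence read after 30 min at room temperature.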

[19] = molecular target: Nuclear receptor subfamily 1 group I member 2 (Homo sapiens) (UniProt O75469); test: CYP3A4 induction through human pregnane X receptor (PXR) by small molecules, qHTS assay (AID 1346984); also: nearly all actives have a fitted effect of over 40% in size
Method in brief: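 Human PXR activation is tracked via CYP3A4 promoter-luciferase in DPX-2 (HepG2) cells. Compounds treat cells for 24hr at 37C, and luminescence is read after One-Glo.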

[20] = molecular target: Nuclear receptor subfamily 1 group I member 2 (Homo sapiens) (UniProt O75469); test: Human pregnane X receptor (PXR) activation by small molecules, qHTS assay (AID 1346985); also: nearly all actives have a fitted effect of over 40% in size
Method in brief: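 DPX-2 cells (HepG2 co-transfected with a PXR response element and a CYP3A4-promoter luciferase construct) were seeded at 2,000 per well, rested 5 hr at 37C, then exposed to DMSO-dissolved compounds for 24 hr. Activation was read as luciferase luminescence.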

Chain of Thyrotropin-releasing hormone receptor (Homo sapiens) (P34981 whole entry, looked up): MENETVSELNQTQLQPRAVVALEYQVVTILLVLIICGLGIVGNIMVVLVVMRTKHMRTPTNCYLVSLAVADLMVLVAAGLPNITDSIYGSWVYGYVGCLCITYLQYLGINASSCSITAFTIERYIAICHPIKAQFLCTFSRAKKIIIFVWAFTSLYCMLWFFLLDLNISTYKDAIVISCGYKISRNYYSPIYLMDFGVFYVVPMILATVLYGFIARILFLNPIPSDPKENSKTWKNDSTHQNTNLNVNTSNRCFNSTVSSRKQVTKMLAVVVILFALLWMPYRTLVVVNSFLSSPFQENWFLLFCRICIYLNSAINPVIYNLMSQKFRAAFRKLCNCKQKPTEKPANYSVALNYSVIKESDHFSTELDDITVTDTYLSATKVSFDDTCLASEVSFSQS
Chain of Progesterone receptor (Homo sapiens) (P06401 whole entry, looked up): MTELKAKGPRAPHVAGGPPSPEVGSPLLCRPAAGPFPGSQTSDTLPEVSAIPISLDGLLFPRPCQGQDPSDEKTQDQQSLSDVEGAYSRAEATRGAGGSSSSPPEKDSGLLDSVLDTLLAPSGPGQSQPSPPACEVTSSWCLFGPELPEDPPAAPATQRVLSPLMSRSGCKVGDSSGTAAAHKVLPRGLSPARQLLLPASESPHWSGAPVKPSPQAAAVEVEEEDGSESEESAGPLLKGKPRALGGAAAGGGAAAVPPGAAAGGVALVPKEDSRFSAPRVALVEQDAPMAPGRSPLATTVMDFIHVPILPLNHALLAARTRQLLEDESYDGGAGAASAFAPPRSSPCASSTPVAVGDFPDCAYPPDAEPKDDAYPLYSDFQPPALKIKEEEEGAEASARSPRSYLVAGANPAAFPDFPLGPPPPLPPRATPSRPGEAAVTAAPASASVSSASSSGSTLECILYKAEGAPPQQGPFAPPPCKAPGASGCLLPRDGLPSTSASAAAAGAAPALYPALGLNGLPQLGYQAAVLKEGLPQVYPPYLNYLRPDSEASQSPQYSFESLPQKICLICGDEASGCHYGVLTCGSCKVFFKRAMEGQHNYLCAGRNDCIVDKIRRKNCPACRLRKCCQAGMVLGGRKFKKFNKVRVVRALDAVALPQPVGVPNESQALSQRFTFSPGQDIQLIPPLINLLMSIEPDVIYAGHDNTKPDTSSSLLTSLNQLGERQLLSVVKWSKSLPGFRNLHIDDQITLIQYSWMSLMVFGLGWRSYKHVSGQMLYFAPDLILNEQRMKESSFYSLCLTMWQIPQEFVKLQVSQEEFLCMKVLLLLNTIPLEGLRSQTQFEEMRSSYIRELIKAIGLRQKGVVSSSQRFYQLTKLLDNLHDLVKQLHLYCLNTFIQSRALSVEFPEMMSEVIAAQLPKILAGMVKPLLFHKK
Chain of Thyrotropin receptor (Homo sapiens) (P16473 whole entry, looked up): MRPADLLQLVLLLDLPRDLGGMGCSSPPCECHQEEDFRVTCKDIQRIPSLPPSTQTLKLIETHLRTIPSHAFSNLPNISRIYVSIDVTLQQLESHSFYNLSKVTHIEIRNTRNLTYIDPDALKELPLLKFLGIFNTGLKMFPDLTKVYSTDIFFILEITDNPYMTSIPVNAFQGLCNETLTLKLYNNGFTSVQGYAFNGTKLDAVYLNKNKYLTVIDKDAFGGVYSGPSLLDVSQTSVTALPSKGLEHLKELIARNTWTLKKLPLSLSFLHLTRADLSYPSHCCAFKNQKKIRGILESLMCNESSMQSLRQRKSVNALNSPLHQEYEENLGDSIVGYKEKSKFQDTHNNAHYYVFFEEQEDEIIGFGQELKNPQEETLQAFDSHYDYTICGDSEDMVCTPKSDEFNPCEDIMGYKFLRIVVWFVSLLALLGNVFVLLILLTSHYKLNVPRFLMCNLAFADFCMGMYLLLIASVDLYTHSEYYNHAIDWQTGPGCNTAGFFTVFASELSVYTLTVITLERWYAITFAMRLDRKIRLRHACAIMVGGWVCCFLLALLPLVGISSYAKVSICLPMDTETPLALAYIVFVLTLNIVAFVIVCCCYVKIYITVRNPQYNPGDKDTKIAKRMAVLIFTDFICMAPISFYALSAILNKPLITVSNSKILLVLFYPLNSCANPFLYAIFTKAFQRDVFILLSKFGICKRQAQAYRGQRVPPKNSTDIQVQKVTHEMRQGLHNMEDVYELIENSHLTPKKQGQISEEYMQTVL
Chain of Nuclear receptor subfamily 1 group I member 2 (Homo sapiens) (O75469 whole entry, looked up): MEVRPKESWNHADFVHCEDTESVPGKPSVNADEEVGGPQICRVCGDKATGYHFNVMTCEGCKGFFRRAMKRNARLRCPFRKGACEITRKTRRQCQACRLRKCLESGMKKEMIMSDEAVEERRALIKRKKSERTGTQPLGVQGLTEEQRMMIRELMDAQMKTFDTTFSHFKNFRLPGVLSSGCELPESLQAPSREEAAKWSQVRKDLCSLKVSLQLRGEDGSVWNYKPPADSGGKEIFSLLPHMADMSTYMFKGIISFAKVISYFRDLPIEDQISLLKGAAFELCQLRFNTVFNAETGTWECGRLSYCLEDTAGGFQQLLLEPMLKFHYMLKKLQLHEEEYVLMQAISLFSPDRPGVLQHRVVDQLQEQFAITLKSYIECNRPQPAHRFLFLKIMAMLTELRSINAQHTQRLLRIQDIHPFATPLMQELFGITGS
Chain of Nuclear receptor subfamily 1 group I member 2 (Rattus norvegicus) (Q9R1A7 whole entry, looked up): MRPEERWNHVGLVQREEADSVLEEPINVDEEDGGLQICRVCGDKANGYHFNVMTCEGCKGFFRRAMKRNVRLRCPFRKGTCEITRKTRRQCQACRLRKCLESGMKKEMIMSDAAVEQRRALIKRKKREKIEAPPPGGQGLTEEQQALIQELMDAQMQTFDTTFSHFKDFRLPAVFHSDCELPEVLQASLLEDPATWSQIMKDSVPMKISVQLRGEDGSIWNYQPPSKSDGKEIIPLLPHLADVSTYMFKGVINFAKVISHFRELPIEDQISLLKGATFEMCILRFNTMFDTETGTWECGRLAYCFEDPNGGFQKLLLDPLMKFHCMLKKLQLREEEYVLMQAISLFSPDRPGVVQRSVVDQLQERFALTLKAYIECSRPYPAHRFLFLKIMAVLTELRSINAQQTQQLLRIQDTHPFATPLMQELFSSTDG

Compound	outcome [1]	Potency [2]	Potency [3]	Potency [4]	Potency [5]	Potency [6]	Potency [7]	Potency [8]	outcome [9]	Potency [10]	Potency [11]	Potency [12]	Potency [13]	Potency [14]	Potency [15]	Potency [16]	Potency [17]	max activation [18]	outcome [19]	outcome [20]
NNC(=S)NN	inactive	inactive	inactive	62.8 µM (active) and 54.5 µM (active)	inactive	inactive	inactive	inactive	inactive	inactive	inactive	inactive	inactive	56 µM (active) and inactive	inactive					
CCCCN(CC)c1c([N+](=O)[O-])cc(C(F)(F)F)cc1[N+](=O)[O-]	inactive	inactive	inactive	inactive	inactive	inactive	inactive	inactive	inactive	inactive	inactive	inactive	inactive	inactive	27.7 µM (active) and 7.7 µM (active)	inactive	inactive			
CCC(C)(C)c1ccc(O)cc1	inactive	inactive	inactive	inactive	inactive	inactive	inactive	inactive	inactive	inactive	inactive	inactive		inactive	inactive		inactive	-0.805% (inactive)	inactive	inactive
CC(C)C(=O)OCC(C)(C)C(OC(=O)C(C)C)C(C)C (configuration not stated)	inactive	inactive	inactive	inactive	inactive	inactive	inactive	inactive	inactive	inactive	inactive	inactive	inactive	inactive	inactive	inactive	inactive			
C=C(C)C(=O)OCC1CO1 (configuration not stated)	inactive	inactive	inactive	inactive	inactive	inactive	inactive	inactive	inactive	inactive	inactive	inactive	inactive	inactive	inactive		inactive			
O=C1C=CC(=O)C=C1	inactive	inactive	inactive	inactive	inactive	inactive	inactive	inactive	inactive	inactive	inactive	inactive	inactive	inactive	inactive		inactive			
CC(C)N(C(=O)SCC(Cl)=C(Cl)Cl)C(C)C	inactive	inactive	inactive	inactive	inactive	inactive	inactive	inactive	inactive	inactive	inactive	inactive	inactive	inactive	inactive		inactive			
COC(=O)c1sccc1S(=O)(=O)NC(=O)Nc1nc(C)nc(OC)n1	inactive	inactive	inactive	inactive	inactive	inactive	inactive	inactive	inactive	inactive	inactive	inactive	inactive	inactive	inactive	inactive	inactive			
